Bioassay records: PubChem, several laboratories
KLF5 inhibitor: inhibitors of KLF5 expression; DLD-1 KLF5 promoter-luciferase reporter, luminescence; inhibition, % at 5 µM; hit rate 0.23% among 290,000; AID 1700;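 active = inhibition above a per-plate limit of that plate's mean compound inhibition plus 3 SD, cut at about 60% in these data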;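 note: 0% = DMSO wells and 100% = LY294002 at 200 µM; higher means less KLF5 promoter-driven luciferase light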
IEC-6 cytotox: kills IEC-6 intestinal cells in KLF5 counter-screen. IEC-6 cytotoxicity, luminescence viability. inhibition, % at 5 µM. hit rate 0.78% among 290,000;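 note: 0% = plate median of test compound wells and 100% = cytotoxic reference compound wells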
BaF3 tox: reduces parental Ba/F3 cell viability, JAK2V617F counter-screen. CellTiter-Glo ATP luminescence. inhibition, % at 5.6 µM. hit rate 1.1% among 220,000;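 active = inhibition above a per-campaign cutoff, the mean inhibition of all tested compounds plus 3 SD, cut at about 27% in these data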;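 note: 0% = DMSO wells and 100% = JAK Inhibitor I control wells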
aSyn 5UTR inh: 5' untranslated region of α-synuclein, MLPCN primary screen. hit rate 0.82% among 300,000. AID 1813. alpha-synuclein 5'UTR reporter, inhibitor activity. inhibition, % (tested at 7.5 µM); in the data active = inhibition above about 60%;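 note: H4 neuroglioblastoma cells stably carrying SNCA 5'UTR luciferase fusion; 0% = DMSO wells and 100% = positive control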
APP transl inh: APP translation inhibition; inhibition, % at 2 µM; SH-SY5Y APP 5'UTR-luciferase reporter, luminescence; hit rate 0.82% among 190,000;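 active = inhibition above a set limit, derived from the sample mean plus 3 SD, cut at about 45% in these data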
Ba/F3 V617F tox: reduce viability of Ba/F3 cells dependent on JAK2V617F | hit rate 1.1% among 220,000 | Ba/F3 EpoR-JAK2V617F viability, ATP luminescence | inhibition, % at 5.6 µM;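 active = inhibition above the campaign mean plus 3 SD over all tested compounds, cut at about 24% in these data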;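 note: cytokine-independent growth of Ba/F3 cells driven by EpoR plus mutant JAK2; 0% = DMSO-treated cells and 100% = JAK inhibitor I control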
IEC-6 cytotox cf: confirmation of cytotoxic compounds in rat IEC-6 intestinal epithelial cells; inhibition, % at 5 µM; IEC-6 rat intestinal epithelial viability, luminescence; hit rate 63% among 1,900; shares compounds with IEC-6 cytotox;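 note: 0% = vehicle and 100% = reference cytotoxic drug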
* marks the source's active call; other numbers are inactive results; x = no result shown. Compounds with a hit are over-represented: about 2.2% of the library has one in this group of screens. Cut-off read from the data, not from the text of the source, unless noted: active = inhibition above about 22%; inactive = the rest.

SMILES | KLF5 inhibitor | IEC-6 cytotox | BaF3 tox | aSyn 5UTR inh | APP transl inh | Ba/F3 V617F tox | IEC-6 cytotox cf
COc1ccccc1-n1c(-c2ccccc2)c[nH]c1=S | -15 | 0 | -3 | -24 | -4 | -6 | x
CCS(=O)(=O)N1Cc2ccccc2CC1C(=O)Nc1ccc(F)c(F)c1F (configuration not stated) | -53 | -3 | x | -62 | x | x | x
COc1cc(NS(=O)(=O)c2ccc(C)cc2)c2ncccc2c1 | -15 | 79* | 7 | 69* | 22 | 1 | 74*
CCc1c(C)nc2ncnn2c1Nc1ccc(C)cc1 | -14 | 10 | x | 14 | x | x | x
COC(=O)c1ccc(NC(=O)CSc2ccc(-c3ccccn3)nn2)cc1 | -54 | 9 | x | -34 | x | x | x
Cc1nc(CS(=O)(=O)c2ccccn2)sc1C(=O)NNC(=O)c1ccc(Cl)cc1 | -39 | 0 | -2 | -18 | x | 0 | x
CC(=O)C(C(c1ccccc1)c1c[nH]c2ccccc12)[N+](=O)[O-] (configuration not stated) | 22 | 32* | x | -30 | x | x | 21
O=C(N/N=C/C(Br)=C\c1ccccc1)c1n[nH]c2c1CCC2 | 44 | 75* | 78* | 18 | 96* | 85* | 82*
Cc1ccccc1C(=O)NNC(=O)C12CC3CC(CC(C3)C1)C2 | 4 | 2 | -6 | 13 | 13 | -3 | x
Cc1ccc(C(=O)CSC2=C(C#N)C(c3ccco3)C3=C(CCCC3=O)N2)cc1 (configuration not stated) | 4 | 45* | 4 | 38 | 46* | 1 | 52*
CCOC(=O)Nc1ccc2nc(N3CCCCCC3)sc2c1 | -24 | 67* | 67* | -313 | x | 78* | 60*
COc1ccccc1CNc1ncc(-c2ccc(F)cc2)n1C | -11 | 4 | x | -17 | x | x | x
CCOCCCNC(=O)c1oc2ccc3c(c2c1C)C(O)CC(C)(C)O3 (configuration not stated) | -8 | 1 | x | 6 | x | x | x
CC(C)(C)c1ccc(/C=C(\c2nc3ccccc3[nH]2)S(=O)(=O)c2ccccc2)cc1 | x | x | x | -78 | x | x | x
CCCCCCn1c2c(c(=N)c3c1CCC3)CCC2 | 55 | 24* | 78* | 67* | -16 | 98* | 26*
Cc1ccc(NC(=O)C2CCN(S(=O)(=O)c3ccc(N4CCCC4=O)cc3)CC2)cc1Cl | -42 | 27* | x | -13 | x | x | 13
Cc1cccc(-c2noc(-c3ccc4c(c3)OCO4)n2)c1 | -141 | 11 | 4 | 49 | -186 | -2 | x
Cc1ccc(S(=O)(=O)Cn2nnnc2C(C(C)C)N2CCC(C(N)=O)CC2)cc1 (configuration not stated) | -36 | 0 | x | 7 | x | x | x
CSCCOC(=O)c1[nH]c2c(c1C)C(=O)CC(c1ccco1)C2 (configuration not stated) | 59 | 74* | 73* | 33 | 95* | 72* | 48*
Cc1ccc2nc(SCC(=O)Nc3cc(C(F)(F)F)ccc3N3CCOCC3)[nH]c2c1 | 55 | 82* | 75* | 96* | 94* | 78* | 60*
CCc1cc(=O)oc2cc(C)cc(OC(C)C(=O)NC(Cc3c[nH]c4ccc(O)cc34)C(=O)O)c12 (configuration not stated) | -14 | -10 | x | 14 | x | x | x
CC1CCCC(C)N1CC(O)COCc1ccccc1F (configuration not stated) | -15 | 4 | x | -8 | x | x | x
Cc1cccc(/C=N\NC(=O)c2ccc(Cl)cc2)c1O | -50 | 23* | 2 | 57 | -2 | -1 | 51*
COc1ccc(N(C(=O)Cc2cccs2)C(C(=O)NC2CCCC2)c2ccncc2)cc1OC (configuration not stated) | 2 | 2 | x | -5 | x | x | x
c1ccc(CNc2c3ccccc3nc3ccccc23)cc1 | -4 | 26* | x | -332 | x | x | 16
SMILES | KLF5 inhibitor | IEC-6 cytotox | BaF3 tox | aSyn 5UTR inh | APP transl inh | Ba/F3 V617F tox | IEC-6 cytotox cf
C/C(=N\NC(=O)c1cccc(F)c1)c1ccc(Br)s1 | 6 | 24* | 14 | -45 | -3 | 7 | 32*
CCN(Cc1ccccc1)C(=O)CN1C(=O)COc2ccc(S(=O)(=O)NC3CCCC3)cc21 | -13 | -2 | x | 8 | x | x | x
CC1CN(C(=O)CCCN2C(=O)c3ccccc3C2=O)CC(C)O1 (configuration not stated) | -14 | -4 | x | 5 | x | x | x
Cc1cccc(Nc2nc(-c3ccncc3)cs2)c1 | -42 | 65* | 21 | -61 | -50 | -3 | 75*
O=C(NCc1cccnc1)c1ccc(NC(=O)c2cccc([N+](=O)[O-])c2)cc1 | -11 | 75* | 0 | 4 | 10 | 21 | 8
CCNc1ccc(C(=O)OCC)cc1NC(=O)c1cccc(N(C)C)c1 | 57 | 64* | 77* | 35 | 81* | 82* | 58*
O=C(N/N=C/c1ccc2c(c1)OCO2)c1cccc2ccccc12 | 24 | 28* | x | -109 | x | x | 25*
CCOc1ccc(C(=O)N/N=C(\c2ccccc2)c2ccccn2)cc1 | 19 | 26* | 80* | 46 | 72* | 86* | 68*
S=C(Nc1ccccc1)N(Cc1ccccc1)Cc1ccncc1 | 7 | -1 | 5 | 9 | -3 | -3 | x
